Data from PubChem BioAssay (NCATS).
Records with an inconclusive call do not appear. Active and inactive are the calls of the source. Unless noted, calls come from the whole dose curve; as a rule, active = well fitted curve in either direction with a large enough effect (not every such curve was filed as active); inconclusive = small, poorly fitted or top-dose-only effect, or another doubt; inactive = flat fitted curve, though single readings scatter.

Columns and labels:
[1] = biological target: Lysosomal acid glucosylceramidase (Homo sapiens) (UniProt P04062); test: Glucocerebrosidase-p2 (AID 348; in the data active = potency below about 10 µM; note: potency is the fitted concentration of half-maximal effect); settings: purified GBA, blue fluorogenic substrate, 40 min
Procedure, shortened: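 Compounds titrated from 0.6 nM upwards against 0.2 nM enzyme in pH 5.9 citric acid/KH2PO4, taurocholate, tween-20; blue fluorogenic substrate 80 uM, 40 min room temperature, stopped and read Ex 365/Em 440 for AC50.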

[2] = AP1 Signaling Pathway (AID 357); settings: ME-180 AP-1-bla reporter, EGF-induced, beta-lactamase ratio, 5 h; at 7.69 µM (top of the series) unless noted;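 note: ME-180 reporter cells stimulated with EGF at its EC50 level; % is set by controls: 0 for no effect and ±100 for the full control effect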
Procedure, shortened: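 A ratiometric CCF4 readout (405 nm excitation; 460 and 530 nm emission) quantified AP-1-driven beta-lactamase in ME-180 cells after 5 h with compound and EC50 EGF; AC50 values were derived for activators and inhibitors.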

[3] = biological target: Cytochrome P450 1A2 (Homo sapiens) (UniProt P05177); test: p450-cyp1a2 (AID 410; calls by dose curve;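 note: -100% = full effect of reference inhibitor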); settings: recombinant CYP1A2, luciferin-ME demethylation, luminescence; series mostly up to 11.4 µM
Procedure, shortened: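 Luminescent readout of luciferin formed from Luciferin-ME by human CYP1A2; data normalized against complete inhibition by 57 uM furafylline. Enzyme 20nM, substrate 100uM at Km, 100mM KPO4 buffer, 60 min reaction at room temperature.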

[4] = NFAT Signaling Pathway (AID 444); settings: Jurkat NFAT-bla M1, carbachol, beta-lactamase ratio, 5 h; at 7.69 µM (top of the series) unless noted;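 note: carbachol stimulus at about its EC50 of 1 µM final; % is set by controls: 0 for no effect and ±100 for the full control effect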
Procedure, shortened: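 Jurkat cells carrying an NFAT-driven β-lactamase reporter and co-transfected muscarinic M1 receptor were treated with compound plus carbachol (1 uM final, an EC50 level) for 5 h at 37 °C. CCF4 loading followed for 1 h at RT; 460/530 nm ratio gave %activity.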

[5] = Stat Signaling Pathway (AID 446); settings: ME-180 SIE beta-lactamase reporter, IL-6 stimulated, 5 h; at 7.69 µM (top of the series) unless noted;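 note: ME-180 cervical cancer cells given 40 pM IL-6 alongside compound; SIE-controlled beta-lactamase reporter measured as 460/530 nm FRET emission ratio; % is set by controls: 0 for no effect and ±100 for the full control effect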
Procedure, shortened: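 ME-180 cells carrying a SIE-driven beta-lactamase reporter are stimulated with 40 pM IL-6 for 5 h at 37C in the presence of compound. The 460/530 nm FRET substrate ratio is read after 2.5 h at RT. Data are normalised to 300 pM IL-6 and to 125 nM JAK inhibitor controls.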

[6] = biological target: Glucocorticoid receptor (Homo sapiens) (UniProt P04150); test: GR-GFP Redistribution (AID 450;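 active = compounds whose dose series gives a full or clear partial fitted curve of increased nuclear translocation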; note: potency is the fitted concentration of half-maximal effect); settings: U2OS GR-GFP nuclear translocation, laser cytometry, 2 h
[7] = biological target: Glucocorticoid receptor (Homo sapiens) (UniProt P04150); test: GR-EFC Redistribution (AID 451; calls by dose curve; note: potency is the fitted concentration of half-maximal effect); settings: CHO-K1 GR-EFC translocation, beta-gal luminescence, 2 h
Procedure, shortened: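 CHO-K1 cells stably expressing nuclear-localized β-gal enzyme acceptor and GR fused C-terminally to the enzyme donor fragment; ligand-driven nuclear translocation restores β-gal by complementation. Compounds titrated up to 46 uM final, 2 h at 37 °C; luminescence read.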

[8] = biological target: Mitogen-activated protein kinase 10 (Mus musculus) (UniProt Q61831); test: JNK3 AlphaScreen Assay (AID 530); settings: JNK3 lysate, c-Jun phosphorylation; series mostly up to 57.1 µM;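 note: kinase came from lysate of stimulated human HepG2 cells; signal reports phosphorylation of biotinylated GST-cJun 1-79 at Ser73 with 10 µM ATP; % is set by controls: 0 for no effect and ±100 for the full control effect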
Procedure, shortened: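 Inhibitors reduce antibody binding to phosphorylated biotin-cJun, lowering AlphaScreen luminescence. Lysates from HepG2 cells pre-activated by IL-1beta plus TNF-alpha supplied JNK3; compounds were titrated.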

[9] = biological target: 3',5'-cyclic-AMP phosphodiesterase 4B (Homo sapiens) (UniProt Q07343); test: qHTS Assay for Inhibitors of PDE-IV (AID 607; active = well fitted activation curve with a large enough effect in the main read-out, with a control signal flat, not every such curve was filed as active; note: % of control where 0% means no effect); settings: HEK293 ACTOne CNG channel cells, membrane potential fluorescence; series mostly up to 22.9 µM
Procedure, shortened: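 HEK293 ACTOne cells with CNG channel (1000/well), endogenous PDE4; membrane potential dye, compounds up to 22.9 uM final. Fluorescence Ex 535/Em 590; RO 20-1724 (100 uM final) as reference.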

Sequence of Glucocorticoid receptor (Homo sapiens) (P04150 whole entry, looked up, the tested form may be a part): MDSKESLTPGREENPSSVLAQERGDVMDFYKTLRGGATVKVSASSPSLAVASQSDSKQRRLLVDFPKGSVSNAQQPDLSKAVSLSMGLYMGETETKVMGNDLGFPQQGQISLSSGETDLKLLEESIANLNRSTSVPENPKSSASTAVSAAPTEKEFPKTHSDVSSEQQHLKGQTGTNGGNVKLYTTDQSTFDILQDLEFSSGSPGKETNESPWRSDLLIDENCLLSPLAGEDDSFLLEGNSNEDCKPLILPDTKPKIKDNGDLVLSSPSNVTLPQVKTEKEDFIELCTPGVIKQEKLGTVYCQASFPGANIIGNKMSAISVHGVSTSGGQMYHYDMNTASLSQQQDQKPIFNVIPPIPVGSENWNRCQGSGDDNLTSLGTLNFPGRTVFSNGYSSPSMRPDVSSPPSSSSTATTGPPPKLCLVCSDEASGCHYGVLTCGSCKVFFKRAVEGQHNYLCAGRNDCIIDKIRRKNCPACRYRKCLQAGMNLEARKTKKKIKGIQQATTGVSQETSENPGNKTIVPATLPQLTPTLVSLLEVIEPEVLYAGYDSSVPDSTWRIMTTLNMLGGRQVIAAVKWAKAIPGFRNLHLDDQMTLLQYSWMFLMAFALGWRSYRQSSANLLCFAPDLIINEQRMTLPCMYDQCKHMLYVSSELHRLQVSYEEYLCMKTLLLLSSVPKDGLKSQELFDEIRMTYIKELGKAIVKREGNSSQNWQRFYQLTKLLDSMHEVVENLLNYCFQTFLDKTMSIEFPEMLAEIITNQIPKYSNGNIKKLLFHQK
Sequence of Cytochrome P450 1A2 (Homo sapiens) (P05177 whole entry, looked up): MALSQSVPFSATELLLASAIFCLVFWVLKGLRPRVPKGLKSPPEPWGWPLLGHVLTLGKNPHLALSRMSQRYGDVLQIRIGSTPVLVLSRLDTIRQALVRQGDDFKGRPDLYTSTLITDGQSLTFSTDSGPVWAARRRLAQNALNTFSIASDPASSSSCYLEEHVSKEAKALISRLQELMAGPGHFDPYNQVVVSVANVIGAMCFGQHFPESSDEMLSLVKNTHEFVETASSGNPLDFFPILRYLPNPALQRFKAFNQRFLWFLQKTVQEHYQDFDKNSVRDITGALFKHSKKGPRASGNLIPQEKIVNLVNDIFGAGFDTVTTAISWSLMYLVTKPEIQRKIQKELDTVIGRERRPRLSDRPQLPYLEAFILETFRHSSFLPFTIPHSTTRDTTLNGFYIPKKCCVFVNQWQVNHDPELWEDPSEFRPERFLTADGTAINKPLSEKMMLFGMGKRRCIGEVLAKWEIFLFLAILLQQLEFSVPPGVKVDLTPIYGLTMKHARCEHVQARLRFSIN
Sequence of 3',5'-cyclic-AMP phosphodiesterase 4B (Homo sapiens) (Q07343 whole entry, looked up): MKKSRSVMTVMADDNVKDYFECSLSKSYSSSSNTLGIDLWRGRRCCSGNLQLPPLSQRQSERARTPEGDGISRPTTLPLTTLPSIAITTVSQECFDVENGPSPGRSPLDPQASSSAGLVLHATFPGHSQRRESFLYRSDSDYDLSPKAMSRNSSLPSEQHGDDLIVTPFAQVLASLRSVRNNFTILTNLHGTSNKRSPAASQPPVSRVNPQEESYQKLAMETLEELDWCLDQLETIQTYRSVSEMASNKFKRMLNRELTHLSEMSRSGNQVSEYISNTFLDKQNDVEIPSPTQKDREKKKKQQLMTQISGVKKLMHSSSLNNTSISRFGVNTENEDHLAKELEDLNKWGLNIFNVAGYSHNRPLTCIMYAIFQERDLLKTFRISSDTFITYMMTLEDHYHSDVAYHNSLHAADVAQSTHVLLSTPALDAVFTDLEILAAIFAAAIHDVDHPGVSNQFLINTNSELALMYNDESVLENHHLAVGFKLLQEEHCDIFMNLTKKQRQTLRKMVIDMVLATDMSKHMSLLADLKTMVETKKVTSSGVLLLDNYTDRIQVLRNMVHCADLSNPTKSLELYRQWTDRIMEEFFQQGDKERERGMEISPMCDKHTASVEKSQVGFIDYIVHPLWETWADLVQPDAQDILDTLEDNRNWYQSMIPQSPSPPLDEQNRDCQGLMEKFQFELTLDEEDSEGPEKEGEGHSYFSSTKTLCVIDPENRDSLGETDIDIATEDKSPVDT
Sequence of Lysosomal acid glucosylceramidase (Homo sapiens) (P04062 whole entry, looked up): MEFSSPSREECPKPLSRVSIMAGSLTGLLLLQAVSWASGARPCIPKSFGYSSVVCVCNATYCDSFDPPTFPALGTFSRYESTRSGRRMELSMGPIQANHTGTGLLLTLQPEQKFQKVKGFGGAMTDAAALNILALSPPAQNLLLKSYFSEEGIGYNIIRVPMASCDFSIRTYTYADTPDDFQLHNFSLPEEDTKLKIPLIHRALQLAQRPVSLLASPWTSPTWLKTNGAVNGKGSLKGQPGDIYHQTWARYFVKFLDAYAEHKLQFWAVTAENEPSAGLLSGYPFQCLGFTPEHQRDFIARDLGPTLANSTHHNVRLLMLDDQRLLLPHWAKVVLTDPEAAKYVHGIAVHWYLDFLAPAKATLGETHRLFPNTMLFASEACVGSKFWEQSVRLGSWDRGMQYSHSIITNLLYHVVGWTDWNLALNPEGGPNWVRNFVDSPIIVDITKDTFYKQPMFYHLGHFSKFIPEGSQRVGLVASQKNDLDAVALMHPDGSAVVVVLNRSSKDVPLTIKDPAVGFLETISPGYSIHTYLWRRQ

CN(C)CCCc1cccnc1
inactive: Potency [1] > 11.4 µM | activity change, negative = inhibition [2] 3.48% | activity change, negative = inhibition [3] -10.2% [at 2.29 µM] | activity change, negative = inhibition [4] 16.7% | activity, negative = inhibition [5] -4.3% | Potency [6] > 46 µM | Potency [7] > 9.22 µM | activity change, negative = inhibition [8] 3.96% [at 11.4 µM] | outcome [9]
